In PubChem BioAssay (NCI) one finds growth data, which are given here for 13 compounds.

Common to all, as to experiment: NCI-60 one-dose screen, 48 h (100 = growth as untreated, 0 = no growth, -100 = all killed)
Common to all, as to settings: 10 µM unless noted

Assay [1] relates to SR leukemia.
In assay [2] the test system is RPMI-8226 leukemia.
Assay [3] has as its system OVCAR-8 ovarian.
The test system of assay [4] is OVCAR-5 ovarian.
For assay [5], the system named is OVCAR-4 ovarian.
Assay [6] has as its system SK-OV-3 ovarian.
Assay [7] concerns IGROV1 ovarian.
In assay [8] the test system is OVCAR-3 ovarian.
Assay [9] concerns NCI/ADR-RES ovarian.
Assay [10] deals with HS 578T breast.

Where “and” joins values, the source holds several entries; their conditions need not be identical. Identical values can stand only once. About 83,000 compounds went through this panel and 20% of them were active in at least one assay; those are over-represented in the sample as a whole.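 Testing used 96-well plates and a 48-hour single-concentration exposure. Example: -40 means 40% of the starting cells died.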 Values without a mark were called inactive. Calls of active or inactive are those of the source. How the source made its calls: active means growth percent below 10; inactive means the rest.

For the compound `O=C(NCc1ccc(Cn2c(=O)sn(-c3ccc(Cl)cc3)c2=O)cc1)OCc1ccc2c(Cl)cc(Cl)c(O)c2n1`, the growth is 51.9% in assay [1]; 46.8% in [2]; 38.1% in assay [3]; 74.9% in assay [4]; 67.3% in assay [5]; 76% in assay [6]. Besides, the growth in assay [7] was 49.2%; in assay [8], 63.7%; in [9], 6.82% (active).
Take `O=C(N=Nc1c(O)[nH]c2ccccc12)Nc1ccc(Br)cc1`: the growth is 76.7% in assay [1]; 66.9% in assay [2]; 98.9% in [3]; 81.4% in assay [4]; 102% in assay [5]; 97% in [6]. The results for the growth in [7], in assay [10] and in assay [9] were 85.2%, 87.4% and 97.2%, respectively.
In the case of `CN(C)C1CCN(C(=O)c2ccc(NC(=O)Nc3ccc(-c4nc(N5CCOCC5)c5cccn5n4)cc3)cc2)CC1`, the growth was 8.47% (active) in [1]; -20.8% (active) in assay [2]; -0.587% (active) in [3]; -0.314% (active) in assay [4]; -26.9% (active) in assay [5]; -30.8% (active) in assay [6]. For the same compound, the figures for the growth in assay [7], in assay [8] and in assay [9] were -26.4% (active), -12% (active) and 85.1%, respectively.
Consider `CC(C)=CCc1cc(O)c(O)c2oc3cc(O)cc(O)c3c(=O)c12`, for which the growth in [1] was 25.9%; in assay [2] it was 48.2%; in assay [3], 51.1%; in assay [4], 75%; in assay [5], 62.5%; in assay [6], 65.7%. For the same compound, the growth in [7] was 55%; in assay [8], 67.4%; in [9], 28.2%.
Regarding `O=C1/C(=C/c2cn(-c3ccccc3)nc2-c2ccccc2)SC(=S)N1c1ccc(Cl)cc1`, the growth is 39.5% in assay [1]; 78.8% in assay [2]; 64.5% in assay [3]; 93.4% in [4]; 80.3% in [5]; 104% in assay [6]. For the same compound, the values for the growth in assay [7], in assay [10] and in assay [9] were 69.1%, 83.7% and 85.7%, respectively.
For the compound `C/C=C(/C)C(=O)O[C@@H]1CC(C)(C)CC2C34OC(=O)[C@@]21CC[C@@]3(C)[C@]1(C)CCC2C(C)(C)C(=O)CC[C@]2(C)C1C[C@@H]4Cl` (some centres not stated), the growth in assay [1] was 108%; in [2] it was 91%; in [3], 96%; in assay [4], 95.9%; in [5], 96.2%; in [6], 99.7%. Besides, the growth in assay [7] was 96.8%; in assay [10], 99.8%; in [9] it was 106%.
As for `COc1cc(/C=C2\CCC/C(=C\c3cc(CN4CCCC4)c(O)c(OC)c3)C2=O)cc(CN2CCCC2)c1O`, the growth in assay [1] is 8% (active); in assay [2] it was 14.2%; in [3] it was 8.24% (active); in assay [4], 39.9%; in [5], 47.1%; in assay [6] it was 102%. Besides, the growth in assay [7] was 52.7%; in assay [8] it was 6.05% (active); in assay [9] it was 59.8%.
For the compound `O=c1cc(N/N=C/c2ccc(F)cc2)c2cc(Cl)ccc2[nH]1`, the growth in assay [1] was 4.1% (active); in [2] it was -43.8% (active); in [3], 93.6%; in assay [4], 88.4%; in [5] it was 92.9%; in [6] it was 84.9%. Besides, the growth in assay [7] was 107%; in assay [10], 121%; in assay [9] it was 105%.
On to `COc1ccc(/C=C2/C(=O)N=C3N2NC(c2ccccc2)=CN3c2ccccc2)cc1`, for which the growth is 106% in assay [1]; 99.9% in assay [2]; 98.1% in [3]; 107% in [4]; 102% in assay [5]; 107% in [6]. Moreover, the growth is 95.9% in assay [7], 95.4% in assay [10] and 96.9% in [9].
As for `COc1ccc(C(CC(=O)c2ccc3c(c2)OCO3)C(=O)O)cc1OC` (configuration not stated), the growth in [1] is 116% and 90.8%; in assay [2] it was 103% and 96.1%; in assay [3], 107% and 106%; in [4], 118% and 99.9%; in assay [5], 132% and 108%; in assay [6], 113% and 105%. Moreover, the growth in assay [7] was 131% and 106%; in assay [10], 94.8% and 121%; in [9], 106% and 98.5%.
On to `COC(=O)c1[nH]nc(OC)c1C1(C(C#N)c2nc3ccccc3s2)CCCc2ccccc21` (configuration not stated), for which the growth in assay [1] is 99.8%; in [2] it was 94.7%; in assay [3], 100%; in [4], 80.3%; in [5] it was 103%; in assay [6], 87%. The growth is 79% in [7], 99.2% in [10] and 101% in assay [9].
Regarding `O=C(/C=C/C12c3ccccc3C(c3ccccc31)C1C(=O)NC(=O)C12)c1ccncc1` (configuration not stated), the growth in assay [1] is 1.11% (active); in assay [2] it was -29.6% (active); in assay [3] it was 1.79% (active); in assay [4], 13.7%; in [5], 31.8%; in assay [6], 71.8%. Also, the growth was 9.72% (active) in assay [7], 38% in assay [10] and 23.9% in [9].
Turning to `Nc1nc(CSc2n[nH]c(N)n2)nc(Nc2ccccc2)n1`, the growth in assay [1] is 120%; in assay [2], 102%; in assay [3] it was 104%; in assay [4], 98.8%; in [5] it was 93.4%; in assay [6], 104%. In addition, the growth in assay [7] is 108%; in assay [10], 81.5%; in assay [9] it was 105%.
